Screening results (PubChem)
Rows were chosen to be rich in hits. Some 1.8% of all compounds tested hit in one or more screens of this group.
CIT2-GFP yeast: modulators of TOR pathway CIT2-GFP in S. cerevisiae | 320,000 tested, 0.065% active | GFP response vs DMSO, % at 10 µM | S. cerevisiae CIT2-GFP strain, flow cytometry, 3 h; 100 means same as DMSO wells;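 active = GFP response relative to DMSO above a set limit, near the screen mean plus 3 SD, cut at about 150% in these data; inconclusive = Fewer than 70 cells measured for a yeast strain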;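 note: ratio of well median GFP fluorescence to mean of DMSO wells on the plate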
RPL19A TOR yeast: alters RPL19A-GFP fluorescence in TOR pathway yeast screen; S. cerevisiae RPL19A-GFP strain, flow cytometry, 3 h; active compounds read low; percent response vs DMSO, % at 10 µM; 330,000 tested, 0.3% active;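 active = percent response vs DMSO below 50%; inconclusive = fewer than 70 events counted for the yeast strain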;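 note: median channel GFP fluorescence of the barcoded RPL19A-GFP strain; ratio of sample median GFP to plate DMSO average so 100% = DMSO; lower means less RPL19A-GFP as with rapamycin TOR inhibition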
AGP1-GFP MLPCN: yeast TOR pathway AGP1-GFP modulation; S. cerevisiae AGP1-GFP multiplex flow cytometry, 3 h; GFP as percent of DMSO wells; GFP response vs DMSO, % at 10 µM; 320,000 tested, 0.02% active;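 active = GFP response relative to DMSO above a set limit, near screen average plus 3 SD, cut at about 150% in these data; inconclusive = fewer than 70 cells counted for the yeast strain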;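 note: median GFP channel fluorescence of the gated AGP1 strain per well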
LAP4-GFP MLPCN: yeast TOR pathway LAP4-GFP modulation; S. cerevisiae LAP4-GFP multiplex, flow cytometry GFP, 3 h; median GFP as percent of DMSO wells; GFP response vs DMSO, % at 10 µM; 320,000 tested, 0.34% active; AID 2023;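 active = GFP response vs DMSO above a set limit, about the screen mean plus 3 SD, cut at about 150% in these data; inconclusive = under 70 cell events counted for the yeast strain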
MEP2-GFP yeast: modulators of TOR pathway MEP2-GFP in S. cerevisiae; S. cerevisiae MEP2-GFP strain, flow cytometry GFP, 3 h; 100% = DMSO control level; AID 2016; 330,000 tested, 0.51% active; GFP response vs DMSO, % at 10 µM;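 active = GFP response versus DMSO above a set limit, roughly screen mean plus 3 SD, cut at about 180% in these data; inconclusive = fewer than 70 cells counted for a yeast strain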;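 note: median GFP fluorescence of the barcode-gated MEP2-GFP cells per well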
Myeloid diff MLP: promotes myeloid progenitor differentiation; 360,000 tested, 1% active; ER-HoxA9 myeloid progenitors, lysozyme-GFP differentiation, flow cytometry; AID 624256; calls only at 10 µM;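 active = normalized GFP-positive differentiation at or above the plate's own cutoff, the solvent-only control mean plus 3 SD; inconclusive = no clear call, values can overlap the other calls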;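 note: cells exposed to compound for four days before flow analysis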
An asterisk follows results filed as active; i = inactive; ? = inconclusive; . = no result shown; + = active, no number; [ ] = dose if it differs, or a comment.

SMILES	CIT2-GFP yeast	RPL19A TOR yeast	AGP1-GFP MLPCN	LAP4-GFP MLPCN	MEP2-GFP yeast	Myeloid diff MLP
CCOc1ccccc1C1C(C#N)=C(N)SC(N)=C1C#N	103	96	99	112	105	+
O=Cc1cn(-c2ccccc2)nc1-c1ccccc1	91	100	94	105	99	i
CC(C)(C)NC(=O)CN(C(=O)CCC(=O)Nc1nccs1)c1cccc(C(F)(F)F)c1	96	103	90	89	103	i
Cn1c(CN(O)S(=O)(=O)c2ccc(Cl)cc2)nnc1C(F)(F)F	154*[may fluoresce green]	93	116	103	104	i
O=C(COC(=O)CNC(=O)c1cc(Cl)cc([N+](=O)[O-])c1)NC(=O)NCc1ccco1	94	97	96	88	92	i
Cc1cccc(NC(=O)/C(C#N)=C/c2ccccc2Cl)n1	94	90	84	164*	95	i
CC(=O)OCC(=O)C1(O)CCC2C3CC(C)C4=CC(=O)C=CC4(C)C3C(O)CC21C (configuration not stated)	.	.	.	.	.	i
COc1cc(/C=C(\C#N)c2nc3ccccc3o2)ccc1O	77	107	80	117	110	+
Cc1nc2ccccn2c(=O)c1NC(=O)c1ccc2c(c1)OCO2	.	.	.	.	.	i
COc1ccc(C2C3=C(CC(C)(C)CC3=O)Nc3c2c(=O)[nH]c2nc(C)nn32)cc1 (configuration not stated)	99	98	104	100	97	+
Cc1ccc2cccc(OCC(=O)Nc3cccc(S(=O)(=O)N4CCCC4)c3)c2n1	113	114	114	111	111	i
COc1ccc(-n2nc(C(=O)c3cccs3)cc(-c3nc4ccccc4[nH]3)c2=N)cc1	95	97	101	102	105	+
CC1=Nc2ccccc2/C1=C/c1nc(-c2ccc(C)s2)oc1O	118	98	93	91	106	i
CC(C)c1nnc(NC(=O)c2ccc3c(c2)OCO3)s1	103	99	98	100	97	i
CC(C)C[C@@H](CN1CCCC1CN1C(=S)NC[C@@H]1Cc1ccccc1)N1C[C@H](Cc2ccccc2)N(CC2CCCCC2)C1=S (some centres not stated)	.	.	.	.	.	i
O=C(CSc1n[nH]c(=O)n1Cc1ccccc1)Nc1ccc(F)c(F)c1F	?	47*[may fluoresce violet]	21	104	780*[may fluoresce violet]	i
CCOC(=O)C(=CNc1ccc(Cl)cn1)C(=O)OCC	91	100	100	110	99	i
Cc1ccc(N(C(=O)c2snc(C(N)=O)c2N)C(C(=O)NCc2ccccc2)c2ccncc2)c(C)c1 (configuration not stated)	?	38*[may fluoresce violet]	?	58	210*[may fluoresce violet]	i
CCOc1ccc(-n2c(SCC(=O)Nc3ccc(CC)cc3)nc3n[nH]c(C)c3c2=N)cc1	104	108	107	101	107	+
C/C(=N/NC(=O)c1ccncc1)c1cc2ccc(O)cc2oc1=O	?	?	?	?	?	i
COc1ccc(CCNc2nc(-c3ccc(F)cc3)c(CC(=O)O)s2)cc1OC	103	106	106	102	107	+
CCCCN1C(=O)c2ccc(C(=O)Nc3ccc(C)c(S(=O)(=O)N(C)C)c3)cc2C1=O	99	100	102	92	103	i
CN(C)CCCNS(=O)(=O)c1ccc(N2CCC(c3ccc(Cl)cc3)=N2)cc1	?	31*[may fluoresce violet]	?	?	?	.
COc1cccc(C(=O)N/N=C(\CC(C)C)c2ccccc2)c1	108	103	97	102	183*	i
CCCN1CCc2c(sc3nc(SCC)n(-c4ccccc4)c(=O)c23)C1	.	.	.	.	.	+
CC1(C(=O)Nc2ccc3c(c2)OCO3)CCN1C(=O)c1ccccc1 (configuration not stated)	.	.	.	.	.	i
CCc1cccc(Nc2c([N+](=O)[O-])cc(C(=O)N3CC(=O)Nc4ccccc43)cc2[N+](=O)[O-])c1	101	100	95	99	103	i
COc1ccc(F)cc1C(=O)C1CCCN(C(=O)C2=C(C)OCCO2)C1 (configuration not stated)	113	124	123	120	119	+
COc1ccc(CCNS(=O)(=O)c2cccc(C)c2)cc1OC	87	86	86	88	89	i
